The list is not random: actives were taken first. Their share in the collection is about 12%.
BAZ2B inh = qHTS Assay for Inhibitors of BAZ2B | AlphaScreen BAZ2B-H3K14Ac peptide displacement | 360,000 compounds, 4.4% hits | Potency, µM (doses to about 114 µM), without a hit: at the top dose activity change, negative = inhibition, usual class: inhibitors | Bromodomain adjacent to zinc finger domain protein 2B (Homo sapiens), Q9UIF8; also: % is scaled to controls: 0 for no effect and ±100 for the full control effect; nearly all actives have a fitted effect of over 60% in size
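BAZ2B 50 nM plus b-H3(5-23)K14Ac 50 nM, PBS pH 7.4/0.01% Tween-20, 30 min RT; compound added (max 110 uM), 30 min RT; streptavidin donor/Ni-chelate acceptor beads 10 ug/mL final, 20 min dark; AlphaScreen read.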
G9a block = qHTS Assay for Inhibitors of Histone Lysine Methyltransferase G9a; 350,000 compounds, 8.8% hits; AID 504332, 2011; Potency, µM (highest dose often 102 µM), for the others: top-dose activity, negative = inhibition, most hits filed as inhibitors; G9a H3K9 monomethylation, AlphaScreen, 2 h; Histone-lysine N-methyltransferase EHMT2 (Homo sapiens), Q96KQ7; also: % is scaled to controls: 0 for no effect and ±100 for the full control effect; nearly all actives have a fitted effect of over 75% in size
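Methyltransferase reactions run at room temperature for 2 h (20 nM enzyme, 500 nM biotin-H3K9 peptide, 20 uM SAM) after a 15 min compound preincubation; product detected by AlphaScreen beads and anti-H3K9me1 antibody.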
PLK1 PBD block = qHTS for Inhibitors of PLK1-PDB (polo-like kinase 1 - polo-box domain): Primary Screen; Serine/threonine-protein kinase PLK1 (Homo sapiens), P53350; Plk1 PBD binding of FITC phosphopeptide, fluorescence polarization; Potency, µM, for the others: max response, negative = inhibition, hits mostly inhibitors; 360,000 compounds, 2.8% hits; AID 720504, 2013; also: series mostly up to about 57 µM; % is scaled to controls: 0 for no effect and ±100 for the full control effect; nearly all actives have a fitted effect of over 65% in size
Target sequence (P53350 whole entry, looked up, the tested form may be a part): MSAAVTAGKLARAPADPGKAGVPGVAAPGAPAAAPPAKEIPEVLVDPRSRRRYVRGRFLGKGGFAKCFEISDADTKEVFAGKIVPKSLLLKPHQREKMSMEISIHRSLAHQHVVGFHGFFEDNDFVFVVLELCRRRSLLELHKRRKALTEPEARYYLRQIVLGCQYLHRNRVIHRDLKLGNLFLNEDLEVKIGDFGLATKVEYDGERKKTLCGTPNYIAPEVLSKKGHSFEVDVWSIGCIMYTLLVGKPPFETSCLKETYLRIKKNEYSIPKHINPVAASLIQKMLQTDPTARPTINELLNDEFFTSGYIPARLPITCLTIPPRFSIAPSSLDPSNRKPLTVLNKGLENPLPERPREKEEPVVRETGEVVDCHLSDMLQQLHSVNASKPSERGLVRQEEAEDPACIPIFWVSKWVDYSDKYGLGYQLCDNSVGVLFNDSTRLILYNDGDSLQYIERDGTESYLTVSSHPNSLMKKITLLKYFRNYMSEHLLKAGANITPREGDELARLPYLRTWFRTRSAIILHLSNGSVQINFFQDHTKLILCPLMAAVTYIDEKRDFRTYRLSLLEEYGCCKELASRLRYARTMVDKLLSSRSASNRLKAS
HP1b binding inh = HTS for Inhibitors of HP1-beta Chromodomain Interactions with Methylated Histone Tails. 390,000 compounds, 0.56% hits. AlphaScreen HP1-beta / biotin-H3K9me3 peptide binding. Chromobox protein homolog 1 (Homo sapiens), P83916. Potency, µM (series often up to 114 µM), for inactives: top-dose activity change, negative = inhibition, actives largely listed as inhibitors. AID 540317, 2011; also: nearly all actives have a fitted effect of over 70% in size
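AlphaScreen: HP1-beta (50 nM) preformed 30 min with biotin-H3(1-18)K9me3 peptide (50 nM) in PBS pH 7.4, 0.01% Tween-20. Compound added for 30 min at RT, then streptavidin donor/nickel chelate acceptor beads (10 ug/mL) for 30 min.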
JMJD2A Tudor inh = qHTS Assay for Inhibitors of JMJD2A-Tudor Domain | Lysine-specific demethylase 4A (Homo sapiens), O75164 | AlphaScreen JMJD2A-Tudor / H3K4me3 peptide binding | Potency, µM (titrated, usually from 114 µM), for inactives: at the highest dose activity change, negative = inhibition, most hits filed as inhibitors | 390,000 compounds, 4.4% hits; also: % is scaled to controls: 0 for no effect and ±100 for the full control effect; nearly all actives have a fitted effect of over 50% in size
Sfp inh = qHTS Assay for Inhibitors of Bacillus subtilis Sfp phosphopantetheinyl transferase (PPTase); 4'-phosphopantetheinyl transferase ffp (Bacillus subtilis), Q9F4F7; Biochemical Sfp PPTase activity, qHTS; Potency, µM, inactives show largest response in the series, negative = inhibition, actives largely listed as inhibitors; 310,000 compounds, 3.5% hits;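 also: the enzyme is Sfp with the accession as filed and its product quenches rhodamine fluorescence; 0% = enzyme reaction without inhibitor and -100% = no enzyme wells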
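Buffer: 50 mM Hepes-Na pH 7.6, 10 mM MgCl2, 0.01% Nonidet P-40, 0.01% BSA. Enzyme 15 nM, pre-exposed to compound 15 min; substrates then added and fluorescence change tracked over 30 min.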
Starred values were filed as active, the others as inactive; u = inconclusive; x = no result given; [ ] = remark or other dose. Calls follow the shape of the dose curve; as a rule, active = well fitted curve in the direction sought with a large enough effect; inconclusive = small, poorly fitted or top-dose-only effect, or another doubt; inactive = no such curve, though single readings can be large; an effect the other way counts as inactive or inconclusive. Potency is read from the fitted curve at half-maximal effect.

SMILES	BAZ2B inh	G9a block	PLK1 PBD block	HP1b binding inh	JMJD2A Tudor inh	Sfp inh
CC1CCN(S(=O)(=O)c2ccc3ncn(CC(=O)Nc4ccccc4C(F)(F)F)c(=O)c3c2)CC1	-6%	-25%[59 µM]	x	12%	-15%	x
Cc1cc(OCC(=O)NCCN2CCOCC2)c2c(C)c(C)c(=O)oc2c1	-21%	3%	-9%	15%	-14%	15%
O=C(O)CSc1nnc(CNc2ccc(Cl)cc2)n1Cc1ccccc1	u	-33%[2.33 µM]	27µM*	-2%	79µM*	23%
Nc1ccc2c(c1)Nc1ccccc1CC2	28µM*	x	2%	-32%	50µM*	-2%
CCNC(=S)NC(=NCc1cccnc1)Nc1nc(C)cc(C)n1	1%	x	3%	32%	-5%	25µM*
CCc1ccccc1N(CC(=O)Nc1cccnc1)S(=O)(=O)c1ccccc1	-11%	3%[12.7 µM]	0%	11%	-21%	-2%
COc1ccc(C)cc1Nc1n[n+](-c2ccccc2)c(-c2ccc(C(=O)O)cc2)s1	40µM*	10µM*	-25%	-8%	35µM*	56µM*
CCn1c(C)c(C)c2cc(C(=O)NCCc3ccco3)ccc21	u	50µM*	-12%	-11%	u	-6%
O=C(CCCN1C(=O)c2ccccc2C1=O)NC1=NCCS1	-8%	4%[59 µM]	-4%	24%	32µM*	-16%
COc1cc(NS(=O)(=O)c2ccc(NS(=O)(=O)c3ccccc3)cc2)nc(OC)n1	u	56µM*	-7%	12%	-15%	14%
COc1ccccc1CNc1ncncc1-c1ccccc1C(F)(F)F	x	2%[0.501 µM]	x	x	x	-1%
Cc1ccccc1C(=O)NCC(=O)NNC(=O)c1cccc(Cl)c1	2%	45%[12.7 µM]	-4%	35%	-10%	x
O=C(CSc1nc2ccccc2n1CCc1ccccc1)NC1CCS(=O)(=O)C1 (stereo not given)	-5%	2µM*	-4%	42%	-7%	u
CN(C)/C=N/c1sc2c(c1C#N)CCCCC2	u	u	-9%	u	u	-3%
Cc1cc(C)c2c(n1)nn1c(C)c(CCC(=O)NCc3ccccc3Cl)c(C)nc21	-5%	14%[59 µM]	x	22%	-8%	x
Nc1c(N(Cc2ccco2)C(=O)c2ccccc2F)c(=O)[nH]c(=O)n1Cc1ccccc1	2%	-9%	-5%	13%	-14%	x
C[C@H](CO)N1C[C@H](C)[C@@H](CN(C)C(=O)NC2CCCCC2)Oc2ccc(NS(=O)(=O)c3cn(C)cn3)cc2C1=O	x	x	-16%	42%	-6%	x
O=S(=O)(c1ccc(=S)[nH]c1)N1CCOCC1	-5%	u	7.5µM*	-19%	11µM*	x
Cc1ccc(S(=O)(=O)N(C)CC(=O)N2CCOCC2)cc1	-6%	4%[59 µM]	u	u	79µM*	-5%
CN(C)c1ccc(/C=N/N2CCN(Cc3ccccc3Cl)CC2)cc1	50µM*	u	-1%	u	32µM*	-5%
Cc1ccc2nc3c(cc(C(=O)NCc4ccco4)c(=N)n3C(C)C)c(=O)n2c1	1%	2%[59 µM]	x	40%	-5%	x
COC(=O)[C@@]1(C)[C@H]2C(=O)N(Cc3ccccc3)C(=O)[C@H]2[C@H]2CN(C)C(=NC3CCCCC3)N21	x	x	-16%	30%	u	x

Screening data deposited in PubChem BioAssay by National Center for Advancing Translational Sciences (NCATS).
